# High-throughput results as filed in PubChem BioAssay.
# Rows were chosen to be rich in hits. Some 2.4% of all compounds tested hit in one or more screens of this group.
# M1 ag parental: M1 agonist counterscreen hit in parental CHO-K1 cells; 0.48% of 360,000 active; activation, % at 3 µM; Fluo-8 calcium fluorescence; scaled to maximal ATP response, vehicle zero; in the data active means activation above about 15%;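 further: untransfected CHO-K1 host cells lacking M1 receptor as counterscreen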
# CHO-K1 Ca antag: counter-screen for M1 antagonists: effect in parental CHO-K1 cells. inhibition, % at 3 µM. 0.6% of 360,000 active. ATP-induced calcium, Fluo-8 fluorescence;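 active means inhibition above a per-plate cutoff, the plate's mean sample inhibition plus 3 SD, cut at about 24% in these data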;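 further: 0% = DMSO plus EC80 ATP and 100% = DMSO alone without ATP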
# CHRM1 antagonist: blocks human M1 muscarinic receptor; P11229; inhibition, % at 3 µM; CHO-K1 hM1, Fluo-8 calcium fluorescence, ACh EC80 antagonist; AID 588852; 1.3% of 360,000 active;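 active means percent inhibition above its own plate's cutoff, namely the mean of that plate's compound wells plus 3 SD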;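 further: peak over basal fluorescence ratio during 140 s after agonist addition; 0% = ACh EC80 plus DMSO and 100% = DMSO alone without agonist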
# Target sequence (P11229 whole entry, looked up): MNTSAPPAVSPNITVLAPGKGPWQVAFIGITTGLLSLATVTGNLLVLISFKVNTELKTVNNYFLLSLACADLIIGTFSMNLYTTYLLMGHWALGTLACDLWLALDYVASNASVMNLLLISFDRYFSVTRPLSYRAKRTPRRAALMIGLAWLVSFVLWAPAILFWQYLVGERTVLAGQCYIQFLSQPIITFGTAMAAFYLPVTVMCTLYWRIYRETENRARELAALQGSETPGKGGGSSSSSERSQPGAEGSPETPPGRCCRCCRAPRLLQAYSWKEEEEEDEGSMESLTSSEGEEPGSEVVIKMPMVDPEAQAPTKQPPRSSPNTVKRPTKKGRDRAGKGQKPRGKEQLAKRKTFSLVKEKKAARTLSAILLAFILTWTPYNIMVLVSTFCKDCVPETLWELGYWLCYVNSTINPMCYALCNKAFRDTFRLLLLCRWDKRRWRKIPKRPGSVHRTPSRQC
# CHRM1 PAM: human CHRM1 positive allosteric modulation | CHO-K1 hM1, Fluo-8 calcium fluorescence, ACh EC20; 0% = ACh EC20, 100% = maximal ACh | AID 588819 | P11229 | activation, % at 3 µM | 0.088% of 360,000 active; in the data active means activation above about 19%, passing the limit was not always enough
# M1 PAM parental: counter-screen for M1 PAMs: effect in parental CHO-K1 cells; activation, % at 3 µM; 0.02% of 360,000 active; ATP EC20, Fluo-8 calcium fluorescence; 0% at ATP EC20, 100% at ATP max; AID 602247;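 active means activation above the run cutoff, the mean activation of all test compounds plus 3 SD, cut at about 40% in these data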;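 further: peak over basal fluorescence ratio in a 140 s read after ATP addition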
# M1 ag: agonists of human M1 muscarinic receptor. AID 588814. CHO-K1 hM1, Fluo-8 calcium fluorescence, agonist mode; 0% DMSO, 100% acetylcholine EC100. 0.33% of 360,000 active. activation, % at 3 µM;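 active means activation above the run's mean compound activation plus 3 SD, cut at about 16% in these data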;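 further: peak over basal fluorescence ratio within a 140 s kinetic read after compound addition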
# Active calls of the source: *; . = no result shown.
SMILES,M1 ag parental,CHO-K1 Ca antag,CHRM1 antagonist,CHRM1 PAM,M1 PAM parental,M1 ag
CCOC(=O)c1sc(NC(=O)C2CCC2)cc1C,-1,26*,2,5,-9,-7
CC1(C(=O)Nc2cccc3cccnc23)CCN1Cc1ccc(-c2ccccc2)o1 (centres undefined),0,2,-2,-1,3,-6
CCN(CC)CCOC(=O)C(Cc1cccc2ccccc12)CC1CCCO1 (centres undefined),1,-1,45*,-25,-8,-9
Cc1nc(N)sc1C(=O)N1N=N1,0,-8,-4,3,2,-1
O=c1oc2cc(Br)ccc2n1Cc1ccccc1,1,-8,3,-5,13,-5
O=C(CCc1nc2ccccc2c(=O)[nH]1)Nc1nnc(SCc2ccccc2F)s1,1,-5,49*,-27,2,-8
Cc1ccc(S(=O)(=O)N2CCN(C(=O)C3CCN(c4ncnc5sc(C)c(C)c45)CC3)CC2)c(C)c1,0,-13,-20,29*,10,1
O=C(COC(=O)c1cc([N+](=O)[O-])ccc1NCCO)Nc1ccc2c(c1)OCO2,2,1,-3,5,7,-3
Cc1ccc(S(=O)(=O)NCCNc2ccc([N+](=O)[O-])cc2)cc1,3,-2,3,0,-8,-1
O=C(Nc1nnc2n1CCS2)c1ccc(Br)o1,1,-14,-1,2,20,-1
O=[N+]([O-])c1ccc(NN=CC2CCCCCC2)c([N+](=O)[O-])c1,1,-20,.,.,-2,.
Cc1nc2c(OCc3ccc(Cl)cc3Cl)cccn2c1N(C)Cc1cccs1,1,-4,16,-13,6,-6
CC(C)(C)c1cc(CCC(=O)NNC(=S)NC(=O)c2ccccc2)cc(C(C)(C)C)c1O,56*,30*,49*,-29,-6,81*
C=CCn1c(=O)c2c(nc3n2CCCN3CCc2ccc(OC)c(OC)c2)n(C)c1=O,1,7,9,2,-4,-3
Cn1c(=O)c2[nH]c(-c3ccc(S(=O)(=O)O)cc3)nc2n(C)c1=O,1,-10,-20,-8,7,29*
COC(=O)c1cc(C(=O)NCc2ccc3c(c2)OCO3)cc([N+](=O)[O-])c1,0,-5,-7,11,25,-3
Cc1cc(C)c(OCC(=O)Nc2ccccc2N2CCCCC2)c(C)c1,0,5,-14,11,-4,0
COc1ccc(-c2cc(C(=O)Nc3cccc(S(=O)(=O)NCc4ccco4)c3)c3ccccc3n2)cc1OC,7,-8,41*,-13,-4,-1
CCOc1cccc(CN2CCCC(C(=O)Nc3cccc(-n4cccn4)c3)C2)c1 (centres undefined),3,5,5,-4,-5,-5
CCCCCN(C(=O)CCC(=O)OCC(=O)c1c(C)cc(C)cc1C)c1c(N)n(CCCC)c(=O)[nH]c1=O,3,5,-20,8,3,-2
CN(C)CCO[C@@H](c1ccc(Cl)cc1)c1ccccn1,0,4,44*,-27,-21,-9
OC1CN=C2C=CC=CN2C1 (centres undefined),1,-9,0,5,15,-2
C=CCN(CC(O)c1cccc([N+](=O)[O-])c1)C(C)CCc1ccccc1 (centres undefined),0,-4,39*,-24,4,-7
NC(=O)C[N+]1(CC#CC(O)(c2ccccc2)c2ccccc2)CCCC1,0,-8,92*,-33,5,-13
COc1cc(Cl)cc2c1Sc1ccccc1/C2=C/CCN(C)C,1,-9,68*,-24,19,-4
SMILES,M1 ag parental,CHO-K1 Ca antag,CHRM1 antagonist,CHRM1 PAM,M1 PAM parental,M1 ag
CCOC(=O)CSc1n[nH]c(NC(C)=O)n1,0,21,-1,2,1,-1
CCn1c(SCC(=O)NCc2ccc3c(c2)OCO3)nnc1-c1cccs1,0,-7,-10,7,29,-6
Cc1ccccc1C[n+]1cccc2ccccc21,0,-5,8,-7,0,-13
O=C(CN1CCCCC1)N1c2ccccc2CCc2ccccc21,0,-1,93*,-21,10,-4
O=C(NN1C(=O)C2C3c4ccccc4C(c4ccccc43)[C@@H]2C1=O)c1ccccc1 (some centres undefined),0,-10,-5,7,16,-9
CN1CCN(c2ccc(NC(=O)c3cccc(OCc4ccccc4)c3)cc2)CC1,1,-4,-17,-23,12,-10
CC1CCCCN1C/C=C/c1ccccc1[N+](=O)[O-] (centres undefined),1,-7,86*,-23,15,-7
CCN(CC)CCOC(=O)C1(c2ccc([N+](=O)[O-])cc2)CCCC1,0,-6,96*,-26,8,-5
c1ccc(CNc2nc(NCc3ccccc3)c3sccc3n2)cc1,28*,14,56*,-31,-12,32*
CC(=O)c1c(COC(=O)c2ccco2)nc2ccccc2[n+]1[O-],4,-13,-20,5,16,-1
Cn1ccc2c(N3c4ccccc4CCc4ccccc43)cc3c(c21)C1CCC3C1 (centres undefined),0,9,37*,-16,6,-12
CCOC(=O)c1[nH]c(C)c(/C(O)=C2\C(=O)C(=O)N(CCCN3CCOCC3)C2c2cccnc2)c1C (centres undefined),19*,0,0,8,11,-5
O=C1COc2ccc(S(=O)(=O)CCC(=O)N3CCN(c4ccccc4)CC3)cc2N1,1,-11,-12,9,24,-1
CCOC(=O)N1CCN(C(=O)CCNS(=O)(=O)c2ccc3c(c2)c(=O)n(C)c(=O)n3C)CC1,0,-15,-9,3,11,-6
COc1ccc(N2CCN(C(=O)c3ccc(COc4ccc([N+](=O)[O-])cc4)o3)CC2)cc1,14,-2,30*,-15,-9,0
Cc1cc2c(NCCc3ccccc3)ncnc2s1,12,24*,24,-5,-16,4
O=c1c2ccccc2nc(/C=C/c2ccc([N+](=O)[O-])cc2)n1CCCO,3,-3,5,2,22,-5
C[N+]1(CCOC(=O)C2(c3ccccc3)CCCC2)CCCCC1,0,-9,100*,-23,13,-6
Cc1sc2ncnc(NCCCN3CCCC3=O)c2c1C,18*,-8,-1,7,16,-3
O=C(OCc1nc2ccccc2[n+]([O-])c1C(=O)c1ccccc1)c1ccco1,1,24*,14,-7,-19,-1
